The values below come from PubChem BioAssay.

Activity calls are given as the source filed them. Unless noted, no rule for the calls is given here.

Experiment [1] relates to Wnt5a (protein binding on small-molecule microarray). Nature of the experiment: Wnt5a binders on small-molecule microarray, primary screen, biophysical, 635/667 nm fluorescence (AID 1142).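 Also: fluorescence read at 667 nm with signal to noise per printed feature.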 As to conditions: 635 nm fluorescence, higher = more signal.
Experiment [2] is described as follows: cell viability in Huh7 cells, primary screen, cytotoxicity control for HCV replication inhibitor project, CellTiter-Glo luminescence, basal, 48 h (AID 1143).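 Also: Huh7 hepatoma cells carrying a hepatitis C replication reporter with no stimulus; test concentration not given here.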 As to conditions: Huh7 HCV replicon, higher = more signal, called active from +8 up or from −8 down.
Experiment [3] in a line: P. aeruginosa biofilm formation inhibitors, primary screen, PAO1 strain, BacTiter-Glo luminescence, LB-PBS (AID 1144). As to conditions: 12 h, higher = more signal.
A short description of experiment [4]: CREB reporter modulators without forskolin, primary screen, cell-based, PC12, CRE-LacZ reporter, unstimulated (AID 1145). To be noted: no forskolin, luminescence, 4.5 h, higher = more signal, called active from +8 up or from −8 down.
Experiment [5] can be described thus: CREB reporter modulators under forskolin, primary screen, cell-based, PC12, CRE-LacZ reporter, forskolin-stimulated (AID 1146).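 Also: PC12 cells with 6xCRE LacZ reporter stimulated by forskolin 10 µM; beta-galactosidase reporter signal reflecting CREB driven transcription.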 To be noted: luminescence, 4.5 h, higher = more signal, called active from +8 up or from −8 down.
Experiment [6] deals with Streptavidin (Streptomyces avidinii) (UniProt P22629). Kind of experiment: streptavidin binders on small-molecule microarray, primary screen, artefact control for SMM compound annotation, biophysical, 635/667 nm fluorescence (AID 1147).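 Also: signal reflects streptavidin binding to arrayed compounds as a control protein.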 To be noted: streptavidin binding, higher = more signal.
A short description of experiment [7]: small-molecule binders of probe aInhba, primary screen, biochemical, small-molecule microarray, 635/667 nm fluorescence (AID 1148).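 Also: score merges 667nm spot fluorescence with signal-to-noise for antibody binding to printed compounds.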 As to conditions: higher = more signal.
The target in experiment [8] is Torsin-1A (Homo sapiens) (UniProt O14656). Nature of the experiment: torsin A binders from cell lysate, primary screen, small-molecule microarray, wild-type, 635/667 nm (AID 1149). As to conditions: COS7 hTOR1A-WT lysate, 635 nm fluorescence, higher = more signal.
For experiment [9] the target is unchanged. Nature of the experiment: small-molecule binders of mutant TOR1A in lysate, primary screen, cell lysate, small-molecule microarray, COS7 lysate, 635/667 nm fluorescence (AID 1150).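 Also: score pools 667 nm emission and signal to noise measuring lysate protein binding.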 To be noted: COS7 hTOR1A mutant lysate, 635 nm fluorescence, higher = more signal.
The subject of experiment [10] is Sonic hedgehog protein (Shh). Kind of experiment: small-molecule binders of Shh protein, primary screen, biochemical, small-molecule microarray, 635/667 nm fluorescence (AID 1151).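 Also: Shh protein binding to compounds spotted on small-molecule microarray slides; score combines spot fluorescence intensity with signal-to-noise across triplicate slides.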 As to conditions: small-molecule microarray binding, 635 nm fluorescence; higher = more signal.

Torsin-1A (Homo sapiens), sequence (O14656 whole entry, looked up): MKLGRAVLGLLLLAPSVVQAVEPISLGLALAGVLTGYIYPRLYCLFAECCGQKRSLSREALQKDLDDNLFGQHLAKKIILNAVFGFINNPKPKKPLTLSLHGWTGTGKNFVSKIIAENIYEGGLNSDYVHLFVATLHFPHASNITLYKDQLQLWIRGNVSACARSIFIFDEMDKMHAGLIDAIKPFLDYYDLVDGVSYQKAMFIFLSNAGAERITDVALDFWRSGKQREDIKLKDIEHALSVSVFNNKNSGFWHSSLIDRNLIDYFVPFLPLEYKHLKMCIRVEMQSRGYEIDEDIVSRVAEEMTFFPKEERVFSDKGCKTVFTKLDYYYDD
Streptavidin (Streptomyces avidinii), sequence (P22629 whole entry, looked up): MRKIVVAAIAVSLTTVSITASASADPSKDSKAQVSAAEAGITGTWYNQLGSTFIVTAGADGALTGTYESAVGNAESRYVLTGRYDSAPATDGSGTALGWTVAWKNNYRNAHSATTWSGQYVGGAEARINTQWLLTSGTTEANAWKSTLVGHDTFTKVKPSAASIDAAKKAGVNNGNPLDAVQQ

As for `CCOC(=O)C1=CC[C@@H](c2cc(Cl)ccc2Cl)N(S(=O)(=O)c2ccc(C)cc2)[C@H]1c1ccc(OC)cc1`, the composite z-score worked out at 1.11 in experiment [1]; 0.0102 in [6]; 0.482 in [7]; 0.234 in the experiment with Torsin-1A (Homo sapiens) [8]; 0.42 with Torsin-1A (Homo sapiens) [9]; 0.172 in experiment [10]. In addition, the z-score is -4.08 (inactive) in experiment [2], 0.42 (inactive) in experiment [3], 0.472 (inactive) in [4] and -0.555 (inactive) in experiment [5].
With `COc1ccc(CCNC(=O)[C@@]2(Sc3ccc(C)cc3)CC(=O)N(Cc3cc(C(F)(F)F)cc(C(F)(F)F)c3)[C@@H]2c2ccc(CO)cc2I)cc1`, the composite z-score in experiment [1] is -0.466; in experiment [6], 0.762; in [7] it was 0.0184; with Torsin-1A (Homo sapiens) [8] it was 0.579; with Torsin-1A (Homo sapiens) [9] it was -0.145; in experiment [10] it was 0.697. For the same compound, the z-score was -0.73 (inactive) in experiment [2], -0.623 (inactive) in experiment [3], -0.554 (inactive) in experiment [4] and 1.05 (inactive) in experiment [5].
With `O=C(O)[C@]1(Cc2ccccc2)N=C(c2ccc(OCCCO)cc2)O[C@@H]1c1ccccc1`, the composite z-score was -0.159 in experiment [1]; -0.423 in [6]; -0.119 in experiment [7]; -0.639 with Torsin-1A (Homo sapiens) [8]; -0.411 in the experiment with Torsin-1A (Homo sapiens) [9]; -1.78 in experiment [10]. In addition, the z-score in experiment [2] is -1.14 (inactive); in experiment [3], 0.534 (inactive); in experiment [4], -0.445 (inactive); in experiment [5], -0.471 (inactive).
Take `C=C(C(=O)CC[C@H](OC(=O)c1cccnc1)c1ccc(CO)o1)C(C)C`: the composite z-score amounted to 0.159 in experiment [1]; 0.441 in experiment [6]; 0.228 in experiment [7]; 0.684 with Torsin-1A (Homo sapiens) [8]; 0.449 with Torsin-1A (Homo sapiens) [9]; 1.79 in experiment [10]. Moreover, the z-score in [2] was 0.3 (inactive); in experiment [3], 0.232 (inactive); in [4], 0.48 (inactive); in experiment [5], 1.17 (inactive).
Turning to `CC(C)N1CC=CC23O[C@@H]4C=CCOC(=O)[C@@H]4[C@H]2C(=O)N(C(C)CO)[C@@H]3C1=O` (stereo not given in full), the composite z-score in [1] is -0.517; in experiment [6] it was -0.23; in experiment [7] it was -0.161; with Torsin-1A (Homo sapiens) [8] it was -1.33; in the experiment with Torsin-1A (Homo sapiens) [9], -1.43; in [10], -0.753. For the same compound, the z-score in experiment [2] was 0.394 (inactive); in experiment [3], 0.995 (inactive); in experiment [4] it was -0.619 (inactive); in [5] it was -0.544 (inactive).
In the case of `C[C@@H]1ON(c2ccc(C(=O)OC(C)(C)C)cc2)[C@H](c2ccc(Br)cc2)[C@H]1C(=O)N1C(=O)OC[C@H]1Cc1ccccc1`, the composite z-score in experiment [1] came out at 0.232; in experiment [6], 1.03; in [7], 0.0301; in the experiment with Torsin-1A (Homo sapiens) [8], 0.673; with Torsin-1A (Homo sapiens) [9], 0.644; in experiment [10] it was 0.991. In addition, the z-score was -1.09 (inactive) in [2], 1 (inactive) in experiment [3], 2.04 (inactive) in experiment [4] and 0.289 (inactive) in [5].
For `COCCOC(=O)N1C(=O)[C@@]2(c3cc(C#CC4(O)CCCCCC4)ccc31)[C@H](C(N)=O)[C@H]1C(=O)O[C@H](c3ccccc3)[C@H](c3ccccc3)N1[C@@H]2c1ccc(O)cc1`, the composite z-score in experiment [1] was 0.179; in experiment [6] it was 0.184; in experiment [7], -0.0645; in the experiment with Torsin-1A (Homo sapiens) [8], -0.0243; with Torsin-1A (Homo sapiens) [9], 0.0342; in [10], 0.778. For the same compound, the z-score in experiment [2] is -1.02 (inactive); in experiment [3] it was 0.00701 (inactive); in experiment [4] it was 2.25 (inactive); in [5], 3.59 (inactive).
For the compound `CCOc1cc(C(O)C2C=CC3C(=O)N(C4CCCCC4)C(=O)C3N2Nc2ccc(OC)cc2)ccc1O` (stereo not given), the composite z-score is 0.0751 in experiment [1]; 1.43 in experiment [6]; 0.0808 in experiment [7]; 0.705 with Torsin-1A (Homo sapiens) [8]; 1.17 with Torsin-1A (Homo sapiens) [9]; -0.207 in experiment [10]. Also, the z-score is -1.26 (inactive) in experiment [2], -0.855 (inactive) in experiment [3], 0.276 (inactive) in [4] and -1.51 (inactive) in experiment [5].
As for `CC(C)C(O)C1C=CC2C(=O)N(C)C(=O)C2N1Nc1ccccc1` (stereo not given), the composite z-score was 0.361 in [1]; 0.53 in experiment [6]; 0.85 in [7]; 0.378 with Torsin-1A (Homo sapiens) [8]; 0.597 with Torsin-1A (Homo sapiens) [9]; -0.361 in [10]. Moreover, the z-score was 1.03 (inactive) in experiment [2], -1.04 (inactive) in [3], 0.0535 (inactive) in [4] and -0.0784 (inactive) in experiment [5].
Turning to `COc1ccc([Si](C)(C)[C@H]2[C@H](CCO)O[C@@]3(C(=O)N(Cc4cccc(N5CCCCC5=O)c4)c4ccccc43)[C@@H]2C)cc1`, the composite z-score in experiment [1] is 0.416; in [6] it was 0.569; in [7], -0.116; with Torsin-1A (Homo sapiens) [8] it was -0.0387; with Torsin-1A (Homo sapiens) [9], 0.299; in experiment [10], 1.5. In addition, the z-score is -7.87 (inactive) in [2], -1.05 (inactive) in experiment [3], 2.39 (inactive) in [4] and -1.82 (inactive) in [5].
Regarding `CC(C)N1CC=CC23O[C@@H]4C=CCCOC(=O)C4[C@H]2C(=O)N(CCO)[C@@H]3C1=O` (stereo not given in full), the composite z-score is -0.496 in experiment [1]; -0.516 in experiment [6]; -0.213 in [7]; 0.862 with Torsin-1A (Homo sapiens) [8]; 0.875 with Torsin-1A (Homo sapiens) [9]; -0.0837 in experiment [10]. Moreover, the z-score in experiment [2] is -0.102 (inactive); in experiment [3] it was -2.21 (inactive); in [4], -1.99 (inactive); in experiment [5] it was -0.665 (inactive).
For `O=C(CS)NCCCCCCNC(=O)[C@@H]1C[C@@H]2C(=O)N3CCC[C@H]3C(=O)N2[C@@H]1c1cccc(OCCO)c1`, the composite z-score in experiment [1] is 0.939; in [6], 0.283; in [7], -0.128; with Torsin-1A (Homo sapiens) [8], 1.19; in the experiment with Torsin-1A (Homo sapiens) [9], 1.34; in [10], 1.7. Moreover, the z-score in [2] is -0.497 (inactive); in [3], -1.05 (inactive); in experiment [4] it was -1.35 (inactive); in [5], -1.07 (inactive).
As to `C=C(COC)/C(=C/C[C@@H](OC(=O)c1ccncc1)c1ccc(CO)o1)c1cnc2ccccc2c1`, the composite z-score in experiment [1] was 0.911; in [6] it was 1.07; in [7], -0.0136; with Torsin-1A (Homo sapiens) [8], 1.86; with Torsin-1A (Homo sapiens) [9], 0.962; in experiment [10], 2.46. Besides, the z-score in experiment [2] was 0.173 (inactive); in experiment [3] it was -0.854 (inactive); in [4] it was -0.611 (inactive); in experiment [5], -0.0377 (inactive).
